Sm TGR inh: qHTS Assay for the Inhibitors of Schistosoma Mansoni Peroxiredoxins; Schistosoma mansoni thioredoxin glutathione reductase (TGR), Q962Y6; AID 485364, 2010; purified TGR, DTNB reduction, TNB absorbance 405 nm; 360,000 tested, 3% active; Potency, µM (titrated, usually from 114 µM), for the others: top-dose activity change, negative = inhibition, usual class: inhibitors; also: potency is read from the fitted curve at half-maximal effect; % is scaled to controls: 0 for no effect and ±100 for the full control effect; nearly all actives have a fitted effect of over 60% in size
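TGR 20 nM + NADPH 100 uM (dispensed conc.), cpd preinc 15 min RT; start with NADPH (500 uM addition) then DTNB (15 mM addition). Kinetic TNB absorbance, 405 nm filter. Four-parameter Hill fit across titration.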
LmPK inh: qHTS Assay for Inhibitors of Leishmania Mexicana Pyruvate Kinase (LmPK) | AID 1721, 2009 | 290,000 tested, 0.37% active | purified LmPK, Kinase-Glo ATP luminescence, 1 h | Q27686 | Potency, µM (doses to about 57.5 µM), inactives show at the highest dose activity change, negative = inhibition, most hits filed as inhibitors; also: potency is read from the fitted curve at half-maximal effect; % is scaled to controls: 0 for no effect and ±100 for the full control effect
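ATP generated from ADP (0.1 mM) and PEP (0.5 mM) by 0.1 nM LmPK over 1 h at room temperature (pH 7.2 imidazole buffer) was detected by coupled luciferase luminescence. Values were normalized to uninhibited and no-enzyme wells.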
Giardia FBPA inh-1: qHTS Assay for Inhibitors of Fructose-1,6-bisphosphate Aldolase from Giardia Lamblia. A8B2U2. purified Giardia FBPA. Potency, µM (top dose mostly 59.6 µM), inactives show at the highest dose activity, negative = inhibition, actives largely listed as inhibitors. 290,000 tested, 0.71% active. AID 2451, 2010; also: potency is read from the fitted curve at half-maximal effect; % is scaled to controls: 0 for no effect and ±100 for the full control effect; nearly all actives have a fitted effect of over 55% in size
Target sequence (A8B2U2 whole entry, looked up): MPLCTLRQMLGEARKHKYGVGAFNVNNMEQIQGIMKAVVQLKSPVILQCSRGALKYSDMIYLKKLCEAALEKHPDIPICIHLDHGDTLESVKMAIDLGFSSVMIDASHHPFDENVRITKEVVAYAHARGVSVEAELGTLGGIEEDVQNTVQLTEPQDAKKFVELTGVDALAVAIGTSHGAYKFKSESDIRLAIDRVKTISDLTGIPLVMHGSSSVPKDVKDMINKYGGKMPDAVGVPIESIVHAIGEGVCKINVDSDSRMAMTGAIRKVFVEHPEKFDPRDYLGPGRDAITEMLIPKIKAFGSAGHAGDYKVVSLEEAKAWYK
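40 nM FBPA preincubated 10 min at RT with compound (up to 57.5 uM final), then substrate plus GAPDH/TPI/NAD/arsenate coupling and diaphorase/resazurin added. Fluorescence read after 20 min at RT, 525/598 nm.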
TbPYK inhibitor: qHTS of Trypanosoma Brucei Inhibitors; pyruvate kinase (Trypanosoma brucei), Q57TT1; TbPYK enzyme, Kinase-Glo Plus ATP luminescence, 45 min; Potency, µM (series often up to 76.8 µM), without a hit: top-dose activity, negative = inhibition, hits mostly inhibitors; 410,000 tested, 0.12% active; also: potency is read from the fitted curve at half-maximal effect; % is scaled to controls: 0 for no effect and ±100 for the full control effect; nearly all actives have a fitted effect of over 50% in size
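Assay buffer: 50 mM TEA pH 7.2, 100 mM KCl, 10 mM MgCl2, 0.05% BSA, 0.01% Tween-20. Pyruvate kinase from T. brucei plus substrate met compound, then ADP (130 uM final). Luminescence was read post 45 min RT.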
Shiga toxin inh: A qHTS for Small Molecule Inhibitors of Shiga Toxin; 290,000 tested, 9.2% active; Vero cells, Shiga toxin protein synthesis inhibition reporter; inhibition, % at 38.7 µM; AID 2315, 2010; in the data active = inhibition mostly above about 28%, no sharp cut-off; inactive = mostly below about 43%; also: 0% is about no effect
Cycloheximide cs: Cycloheximide Counterscreen for Small Molecule Inhibitors of Shiga Toxin; cell reporter, cycloheximide protein synthesis inhibition counterscreen; max response, %; 300,000 tested, 12% active; AID 2314, 2010; in the data active = max response mostly above about 13%, no sharp cut-off; inactive = mostly below about 14%; also: read at 38.3 µM for the half of the compounds with a filed dose; 0% is about no effect
Giardia growth: qHTS Assay for Inhibitors of Fructose-1,6-bisphosphate Aldolase from Giardia Lamblia: Giardia lamblia growth inhibition | shares compounds with Giardia FBPA inh-1 | Giardia lamblia trophozoite growth inhibition | Potency, µM (series often up to 57.5 µM), inactives show at the top dose activity change, negative = inhibition, most hits filed as inhibitors | 1,500 tested, 5% active | AID 2785, 2010;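 also: potency is read from the fitted curve at half-maximal effect; trophozoites exposed to compound for 48 h at 37 °C; % is scaled to controls: 0 for no effect and ±100 for the full control effect; nearly all actives have a fitted effect of over 70% in size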
Mammalian tox: qHTS Assay for Inhibitors of Fructose-1,6-bisphosphate Aldolase from Giardia Lamblia: Mammalian cellular toxicity. AID 2786, 2010. 1,500 tested, 4% active. Potency, µM (series often up to 57.5 µM), for the others: at the top dose viability change, negative = toxicity, hits mostly inhibitors. mammalian cell viability counter-screen, qHTS. shares compounds with Giardia FBPA inh-1;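 also: Chinese hamster ovary cells used as mammalian cytotoxicity surrogate; viability measured as cellular ATP by luminescence; potency is read from the fitted curve at half-maximal effect; compound exposure lasted 48 h before reading; % is scaled to controls: 0 for no effect and ±100 for the full control effect; nearly all actives have a fitted effect of over 60% in size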
Giardia FBPA inh-2: qHTS Assay for Inhibitors of Fructose-1,6-bisphosphate Aldolase from Giardia Lamblia: Primary screen confirmation. shares compounds with Giardia FBPA inh-1. purified Giardia aldolase enzyme activity, qHTS. Potency, µM (doses to about 57.5 µM), for the others: at the top dose activity change, negative = inhibition, actives largely listed as inhibitors. 1,500 tested, 5% active. AID 2787, 2010; also: potency is read from the fitted curve at half-maximal effect; % is scaled to controls: 0 for no effect and ±100 for the full control effect; nearly all actives have a fitted effect of over 45% in size
Rabbit FBPA inh: qHTS Assay for Inhibitors of Fructose-1,6-bisphosphate Aldolase from Giardia Lamblia: Rabbit FBPA Selectivity. Rabbit muscle FBPA enzyme inhibition, selectivity counter-screen. 1,500 tested, 4% active. Potency, µM (series often up to 57.5 µM), for inactives: top-dose activity, negative = inhibition, most hits filed as inhibitors. shares compounds with Giardia FBPA inh-1. AID 2794, 2010; also: potency is read from the fitted curve at half-maximal effect; % is scaled to controls: 0 for no effect and ±100 for the full control effect; nearly all actives have a fitted effect of over 60% in size
Target sequence (P00883 whole entry, looked up): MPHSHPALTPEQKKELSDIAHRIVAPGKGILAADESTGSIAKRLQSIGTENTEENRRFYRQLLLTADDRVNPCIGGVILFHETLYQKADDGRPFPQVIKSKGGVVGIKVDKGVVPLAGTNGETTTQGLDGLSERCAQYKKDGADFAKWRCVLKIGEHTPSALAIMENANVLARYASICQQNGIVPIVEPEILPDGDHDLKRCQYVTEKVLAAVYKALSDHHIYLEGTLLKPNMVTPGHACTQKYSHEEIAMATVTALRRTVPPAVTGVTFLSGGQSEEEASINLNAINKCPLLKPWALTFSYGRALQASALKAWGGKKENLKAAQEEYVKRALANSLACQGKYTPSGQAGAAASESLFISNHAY
GAPDH counter: qHTS Assay for Inhibitors of Fructose-1,6-bisphosphate Aldolase from Giardia Lamblia: Coupling assay counterscreen confirmation; Potency, µM (doses to about 57.5 µM), for inactives: top-dose activity change, negative = inhibition, most hits filed as inhibitors; shares compounds with Giardia FBPA inh-1; GAPDH coupling enzyme counterscreen, biochemical, qHTS; 1,500 tested, 6% active; also: potency is read from the fitted curve at half-maximal effect; % is scaled to controls: 0 for no effect and ±100 for the full control effect; nearly all actives have a fitted effect of over 55% in size
* hit, by the source's call; ? = inconclusive; · = no result shown; [ ] = another dose, or the depositor's remark. The full list was thinned out, with hits kept by preference. Unless noted, calls follow the shape of the dose curve; as a rule, active = well fitted curve in the direction sought with a large enough effect; inconclusive = small, poorly fitted or top-dose-only effect, or another doubt; inactive = no such curve, though single readings can be large; an effect the other way counts as inactive or inconclusive.

SMILES	Sm TGR inh	LmPK inh	Giardia FBPA inh-1	TbPYK inhibitor	Shiga toxin inh	Cycloheximide cs	Giardia growth	Mammalian tox	Giardia FBPA inh-2	Rabbit FBPA inh	GAPDH counter
CSc1nc(C)cc(C)c1C(N)=O	-13%	1%	1%	2%	-7	-1	·	·	·	·	·
Cc1cccc(NC(=O)CSc2n[nH]c(-c3ccncc3)n2)c1C	-10%	-6%	22µM*	-10%	10	-3	14%	-2%	6%	15%	17%
O=[N+]([O-])c1ccccc1/C=N/n1c(C(F)(F)F)n[nH]c1=S	-7%	5%	18µM*	?	10	4	-2%[10.4 µM]	4%	?	?	?
Cc1ccc(S(=O)(=O)Nc2ncccn2)cc1	-14%	2%	22µM*	-2%	-5	-4	-7%	21%	5%	18%	6%
CCOC(=O)Cc1csc(NC(=S)NC(=O)c2ccc(F)cc2)n1	?	-7%	7.9µM*	-6%	-3	8	-27%	-4%	12%	7%	9%
O=C(O)COc1ccc(Br)cc1/C=N\Nc1ccccn1	-7%	-2%	11µM*	2%	-9	8	-20%	-7%	4%	10%	15%
COc1ccc(S(=O)(=O)N2CCC(N3CCN(Cc4ccccc4)C(=O)C3=O)CC2)cc1	-2%	·	·	3%	·	·	·	·	·	·	·
O=[N+]([O-])c1ccc(O)c(/C=N/Nc2ccccn2)c1	-6%	9%	5µM*	-4%	29	22*	?	20µM*	?	4%	-28%
CC(=O)Nc1c(C(=O)Nc2ccccc2F)oc2ccccc12	4%	·	·	-1%	·	·	·	·	·	·	·
Cn1nnnc1SCc1ccccc1F	28%	-2%	1%	-5%	-6	0	·	·	·	·	·
Cc1ccc(C(=O)N/N=C\c2ccccn2)cn1	3%	-1%	7.9µM*	2%	63*	40*	-11%[38.3 µM]	-8%	6%	4%	-8%
Cc1ccc(C(C)C)cc1OCCn1cncn1	-19%	-12%	22µM*	8%	-1	-2	-2%[10.4 µM]	10%	4%	-6%	?
CCOc1ccc(N(CC(=O)Nc2ccc(OC)cc2)C2=NC3CS(=O)(=O)CC3S2)cc1 (stereo not drawn)	1%	-1%	13µM*	3%	-5	-1	-12%	-14%	3%	6%	10%
Cc1ccc(OCCOCCN2CCCCC2)c([N+](=O)[O-])c1	·	-2%	20µM*	7%	-23	-2	28%	-11%	-7%	3%	4%
CCc1ccc(NC(=O)c2cccc(C(=O)Nc3ccc(CC)cc3)n2)cc1	4%	4%	10%	-6%	42	13	·	·	·	·	·
Cc1cccc(C)c1NC(=O)CN(C)S(=O)(=O)c1ccc2c(c1)n(C)c(=O)c(=O)n2C	1%	·	·	1%	·	·	·	·	·	·	·
COc1ccc(CN2CCN(Cc3ccc(C)cc3)CC2)c(OC)c1	-23%	-3%	14µM*	1%	20	-6	19%	1%	3%	1%	-2%
COc1ccc(CN2CCC(N3CC(C)OC(C)C3)CC2)c(OC)c1 (stereo not drawn)	10%	-6%	?	36%	-16	1	12%[38.3 µM]	10%	3%	4%	16%
Cc1ccc(-c2cc3ncc(C(=O)c4cc([N+](=O)[O-])ccc4O)cn3n2)cc1	10%	·	·	3%	·	·	·	·	·	·	·
CCS(=O)(=O)N1CCC(C(=O)Oc2ccc(Cl)cc2)CC1	4%	-2%	6%	-3%	-3	-3	·	·	·	·	·
Cc1nc(NC(=O)C2CC2)sc1C(=O)Nc1ccccc1	-9%	-8%	-3%	-20%	22	-1	·	·	·	·	·
CCCCCCCCCCCCCCCC(=O)OC(C)C	·	·	·	-9%	·	·	·	·	·	·	·
CCSc1nc2n(n1)C(c1ccc(C(=O)O)cc1)C(C(=O)Nc1ccccc1C)=C(C)N2 (stereo not drawn)	7%	·	·	-18%	·	·	·	·	·	·	·
O=C(N/N=C/C=C/c1cccc([N+](=O)[O-])c1)c1ccncc1	-1%	2%	16µM*	2%	46	5	28µM*	-4%	3%	-4%	5%
O=C(NC(=S)Nc1ccccn1)c1cccc([N+](=O)[O-])c1	24%	1%	16µM*	0%	76*	43*	?	-7%	5%	6%	13%
CN(C)S(=O)(=O)c1ccc(NC(=S)NC(=O)c2ccc(Br)o2)cc1	?	-6%	16µM*	·	0	5	3%[10.4 µM]	-8%	1%	7%	15%
O=C(N/N=C/c1ccccn1)c1ccc(NC(=O)c2cccc([N+](=O)[O-])c2)cc1	1%	4%	14µM*	4%	9	0	?	-10%	5%	-1%	-5%
CCc1ccc(CNC(=O)CC2C(=O)NCCN2Cc2ccccc2F)nc1 (stereo not drawn)	?	-6%	-4%	-3%	-3	-1	·	·	·	·	·
Cc1ccc(S(=O)(=O)Nn2c(C)nnc2-n2nc(C)cc2C)cc1	-12%	-5%	?	-19%	26	-3	·	·	·	·	·
COCCNC(=S)N/N=C1\CC(C)CC(C)(C)C1 (stereo not drawn)	?	1%	18µM*	-4%	-12	-2	40%	-1%	7%	9%	14%

High-throughput results deposited in PubChem by National Center for Advancing Translational Sciences (NCATS).
